From PubChem BioAssay
CYP2C9 activ – CYP2C9 (human) activation. P11712. recombinant CYP2C9, luciferin-H conversion, luminescence; active compounds read high; factor 1 = untreated enzyme, 0 = blocked. activation factor at 5 µM. actives 1.4% (n = 96,000);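 active means activation factor of 2 or more for CYP2C9 at a 5 µM dose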
CYP2C19 act – cytochrome P450 2C19 (human) activation; recombinant CYP2C19, luciferin-H EGE luminescence; active compounds read high; 0 = fully inhibited enzyme, 1 = untreated enzyme; P33261; activation factor at 5 µM; 96,000 tested, under 10 active;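 active means activation factor of at least 2 at 5 µM in the primary screen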
Target sequence (P33261 whole entry, looked up): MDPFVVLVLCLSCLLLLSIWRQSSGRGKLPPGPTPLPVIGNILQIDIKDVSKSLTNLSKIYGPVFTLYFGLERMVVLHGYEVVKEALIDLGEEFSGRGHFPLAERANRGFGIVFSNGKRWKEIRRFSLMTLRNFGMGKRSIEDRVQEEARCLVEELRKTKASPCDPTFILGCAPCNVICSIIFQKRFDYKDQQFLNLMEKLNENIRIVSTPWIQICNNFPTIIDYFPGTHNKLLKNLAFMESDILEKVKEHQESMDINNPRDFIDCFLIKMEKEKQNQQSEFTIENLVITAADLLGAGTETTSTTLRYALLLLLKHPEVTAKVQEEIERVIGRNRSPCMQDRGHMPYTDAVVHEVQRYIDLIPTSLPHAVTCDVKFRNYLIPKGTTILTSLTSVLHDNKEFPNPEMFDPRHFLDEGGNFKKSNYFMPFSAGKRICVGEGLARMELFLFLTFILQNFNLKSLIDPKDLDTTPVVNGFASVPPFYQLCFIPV
PostGolgi ctrl – growth of the yeast control strain, post-Golgi counter-screen. efflux-deficient yeast background strain, growth absorbance A615, 16 h. inhibition, % at 10 µM. actives 5% (n = 98,000). AID 738
CYP2C19 inhib – inhibitors of human CYP2C19 | P33261 | CYP2C19 Supersomes, luciferin-H EGE luminescence, 30 min | inhibition, % at 5 µM | actives 21% (n = 96,000);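 active means CYP2C19 inhibition above a set limit at 5 µM in the primary screen, cut at about 50% in these data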
PostGolgi yeast – growth inhibition of a yeast mutant, post-Golgi transport screen. post-Golgi transport phenotypic cell assay. AID 739. inhibition, % at 10 µM. actives 0.9% (n = 98,000);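 further: yeast cells grown in 1536-well plates; yeast grown about 18 h at 30C before absorbance read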
CYP2C9 inhib – blocks human cytochrome P450 2C9. P11712. AID 777. CYP2C9 Supersomes, luciferin-H conversion, luminescence. actives 20% (n = 96,000). inhibition, % at 5 µM;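 active means blocking of liver enzyme CYP2C9 beyond about 50% at 5 µM, limit read from the data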
Hits are given with their value; - = inactive; . = no result shown. An excerpt weighted towards active compounds, which were near 32% of everything screened. Unless noted, no stated cut-off is given here; in the data, active means inhibition above about 30%; inactive means the rest.

SMILES | CYP2C9 activ | CYP2C19 act | PostGolgi ctrl | CYP2C19 inhib | PostGolgi yeast | CYP2C9 inhib
CCc1ccc(OCCNC(=O)c2cccs2)cc1 | - | - | - | - | - | 74
CCC(=O)N=c1sc2c(C)cc(C)cc2n1CC(=O)OC | - | - | - | - | - | -
CCOC(=O)c1cc(C)n(Cc2cccc(OC)c2OC)c1C | - | - | - | - | - | -
O=C(CSCc1ccc(Cl)cc1)N/N=C/c1ccc(Cl)cc1Cl | - | - | - | - | - | -
CCCn1c2ccccc2c2nnc(SCC(=O)OCC)nc21 | - | - | 39 | 66 | - | -
N#CC1=C(N)C(C#N)(C#N)[C@H](c2ccncc2)[C@H]2CN(C(=O)OCc3ccccc3)CC=C12 | . | . | - | . | - | .
Nc1nnc(SCCOc2cccc(Br)c2)s1 | - | - | - | 92 | - | -
CCOC(=O)CNC(=O)c1ccccc1Br | - | - | - | - | - | -
CCOC(=O)C1=C(C)NC(=O)NC1c1cc(Br)c(O)c(OC)c1 (stereo not drawn) | - | - | - | - | - | 63.6
CC(C)(C)NS(=O)(=O)c1ccc(CCC(=O)NCc2ccco2)cc1 | - | - | - | - | - | 67.1
O=C(CS(=O)CC(=O)N(CC(=O)NC1CCCC1)C1CCCC1)Nc1ccc(F)cc1 (stereo not drawn) | - | - | - | - | - | -
COCc1[nH][nH]c(=O)c1C=Nc1ccc(Oc2ccccc2)cc1 | - | - | - | 66 | - | -
COc1ccc(OC(=O)c2cn(C)nc2C(F)(F)F)cc1 | - | - | - | 61 | - | -
CCN(CC)S(=O)(=O)c1ccc(-c2nnc(SCC(=O)c3ccc(OC)cc3)o2)cc1 | - | - | - | - | - | -
Cn1c(=O)[nH]c(=O)c2c1nc(N1CCN(Cc3ccccc3)CC1)n2CCSc1ncccn1 | - | - | - | 75.4 | - | -
O=C(N/N=C/c1cccc(Oc2ccccc2)c1)c1cccc(Br)c1 | - | - | 31 | - | - | 53
COC(=O)C(C(=O)OC)C(C[N+](=O)[O-])c1ccc(OC)c(OC)c1 (stereo not drawn) | - | - | 33 | - | - | -
CCC(C)NC(=O)CSc1ncccc1C(=O)O (stereo not drawn) | - | - | - | - | - | -
COC(=O)c1ccc(CN(C)S(=O)(=O)c2ccc(C)cc2)o1 | - | - | . | 91 | . | 58
COc1ccc(NC2=C(C(C)=O)C(c3ccc4c(c3)OCO4)C(C(C)=O)C(C)(O)C2)cc1 (stereo not drawn) | - | - | - | 72.4 | - | 77.9
O=C(Cc1ccc(Cl)cc1)NCCS(=O)c1ccc(Cl)cc1 (stereo not drawn) | - | - | - | - | - | -
Cc1ccc(-c2ccc(/C=N/n3cnnc3)o2)cc1Cl | - | - | 60 | 64 | 80 | 61
CCCOc1nc2c(c(=O)n(C)c(=O)n2C)n1Cc1cccc2ccccc12 | - | - | 37.4 | - | - | -
COCCCn1c(SCC(=O)Nc2ccc3c(c2)OCCO3)nnc1-c1ccoc1C | - | - | - | - | - | -
COc1ccc(F)cc1CN1CCN(C(=O)CCC(=O)Nc2nnc(C(C)C)s2)CC1 | - | - | - | - | - | -
SMILES | CYP2C9 activ | CYP2C19 act | PostGolgi ctrl | CYP2C19 inhib | PostGolgi yeast | CYP2C9 inhib
c1ccc2c(c1)nc(-c1ccncc1)n1nnnc21 | . | . | - | . | - | .
O=C(CN1CCC(n2nnc3cc(F)ccc32)CC1)Nc1ccccc1N1CCOCC1 | - | - | - | 96 | - | 85
Cc1ccc(N(CC(=O)N2CCOCC2)S(C)(=O)=O)cc1C | - | - | - | - | - | -
CC1=CC(C)(C)N2C(=O)C3(C(C#N)=C(N)OC4=C3C(=O)CC(C)(C)C4)c3cccc1c32 (stereo not drawn) | - | - | - | - | - | -
CC(C)(C)NC(=O)Cn1c(SCC(=O)NC2CCCCC2)nc2ccccc21 | - | - | - | - | - | -
CCOC(=O)C1C(C)N=C2SCC(=O)N2C1c1cccc(Br)c1 (stereo not drawn) | - | - | - | 85.3 | - | 85.0
CCc1ccc(S(=O)(=O)N2CC(=O)Nc3ccccc32)cc1 | - | - | - | 74.2 | - | -
Cc1nc2ccccc2n1CC(O)Cn1c2ccccc2c2ccccc21 (stereo not drawn) | - | - | - | 75 | - | 78
Cc1ccccc1OCc1nc2ccccc2c(=O)n1NC(=O)c1ccco1 | . | . | - | . | - | .
